This note sets out measurements from the supplement of paper PMC9446081.

SMILES strings stand for the structures. About 220 (0.56%) of roughly 39,000 compounds showed activity. The sample as a whole holds a higher share of actives than the screen did.
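Further: Wild-type cells incubated without shaking, value is the mean of two biological replicates.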

For this assay, the system named is Escherichia coli K-12 BW25113. The assay is described as follows: relative growth (OD600 normalised to plate interquartile mean) (fraction); higher = less growth inhibition, active = 0.2 or less. Conditions: 50 µM; LB; incubation time: overnight (16-24 h).
On to `C[C@H](CO)N1C[C@H](C)[C@@H](CN(C)Cc2ccc(Oc3ccccc3)cc2)Oc2c(NC(=O)Nc3ccc(C(F)(F)F)cc3)cccc2C1=O`, for which the relative growth is 0.795 (inactive).

Consider `O=c1c(O[C@@H]2O[C@H](CO)[C@@H](O)[C@H](O)[C@@H]2O[C@H]2OC[C@](O)(CO)[C@H]2O)c(-c2ccc(O)c(O)c2)oc2cc(O)cc(O)c12`, for which the relative growth was 1.02 (inactive).

Turning to `Cc1noc(C)c1NC(=O)N(C)C[C@H]1OCCCC[C@H](C)Oc2ccc(NC(=O)c3ccccc3)cc2C(=O)N([C@@H](C)CO)C[C@H]1C`, the relative growth is 0.98 (inactive).

With `C[C@@H]1CCCCO[C@H](CN(C)Cc2ccc3c(c2)OCO3)[C@H](C)CN([C@@H](C)CO)C(=O)c2cc(NC(=O)NC3CCCCC3)ccc2O1`, the relative growth is 1.01 (inactive).

Consider `Cl.N=C(N)n1cccn1`, for which the relative growth was 0.042 (active).

Consider `CON=C(C(=O)NC1C(=O)N2C(C(=O)[O-])=C(COC(N)=O)CSC12)c1ccco1.[Na+]` (stereo not drawn), for which the relative growth is 0.0464 (active).

For the molecule `C[C@@H]1CCCCO[C@H](CN(C)S(=O)(=O)c2ccc(F)cc2)[C@H](C)CN([C@@H](C)CO)C(=O)c2cc(NC(=O)Nc3ccc4c(c3)OCO4)ccc2O1`, the relative growth is 1 (inactive).

With `OC[C@H]1O[C@H](n2nnc3ccccc32)[C@@H](O)[C@@H](O)[C@@H]1O`, the relative growth was 0.989 (inactive).

For the molecule `Cc1ccc(S(=O)(=O)N[C@H]2CC[C@H](CCNC(=O)CN3CCOCC3)O[C@@H]2CO)cc1`, the relative growth is 1 (inactive).

With `C[C@@H]1CN([C@H](C)CO)C(=O)c2cc(NC(=O)Nc3ccc(F)cc3)ccc2O[C@@H](C)CCCCO[C@H]1CN(C)C(=O)C1CCCCC1`, the relative growth is 1.01 (inactive).

For the molecule `COc1ccc(S(=O)(=O)N(C)C[C@H]2Oc3c(NS(=O)(=O)c4c(C)noc4C)cccc3C(=O)N([C@H](C)CO)C[C@H]2C)cc1`, the relative growth is 0.997 (inactive).

As to `CN(C)[C@@H]1C(=O)[C@@H](C(N)=O)C(=O)[C@@]2(O)C(=O)[C@@H]3C(=O)c4c(O)c(NC(=O)CN5CCCC5)cc(F)c4C[C@H]3C[C@@H]12`, the relative growth is 0.0357 (active).

For `COc1ccccc1S(=O)(=O)N(C)C[C@H]1OCc2cn(nn2)CCCC(=O)N([C@@H](C)CO)C[C@H]1C`, the relative growth is 1.05 (inactive).

As to `COc1ccc(S(=O)(=O)Nc2ccc3c(c2)CC(=O)N([C@H](C)CO)C[C@H](C)[C@H](CN(C)C(=O)Nc2c(C)noc2C)O3)cc1`, the relative growth was 1.02 (inactive).

In the case of `Cc1ccc(S(=O)(=O)N(C)C[C@H]2OCCCC[C@@H](C)Oc3ccc(NC(=O)Nc4c(C)noc4C)cc3C(=O)N([C@@H](C)CO)C[C@@H]2C)cc1`, the relative growth was 0.961 (inactive).

On to `C[C@@H]1CN([C@H](C)CO)C(=O)c2cccc(NS(C)(=O)=O)c2O[C@@H]1CN(C)C(=O)NC1CCCCC1`, for which the relative growth was 0.99 (inactive).

In the case of `COc1ccc(S(=O)(=O)Nc2ccc3c(c2)C(=O)N([C@@H](C)CO)C[C@@H](C)[C@H](CN(C)S(=O)(=O)c2cn(C)cn2)OCCCC[C@H](C)O3)cc1`, the relative growth was 0.989 (inactive).

Take `C[C@@H]1CN([C@@H](C)CO)C(=O)c2cc(Br)cnc2O[C@H]1CN(C)C(=O)c1ccc2c(c1)OCO2`: the relative growth is 0.994 (inactive).

With `Cc1cc(C(=O)Nc2cccc3c2O[C@@H](CN(C)C(=O)Nc2ccc4c(c2)OCO4)[C@@H](C)CN([C@@H](C)CO)C3=O)n(C)n1`, the relative growth was 0.987 (inactive).

Turning to `C=C1C(=O)O[C@@H]2/C=C(\CO[C@@H]3O[C@H](CO)[C@@H](O)[C@H](O)[C@H]3O)CC/C=C3\C[C@H](OC3=O)[C@@H]12`, the relative growth is 0.997 (inactive).

Turning to `CN1C=C(C(=O)OCCS(C)(=O)=O)C(C(=O)OCCS(C)(=O)=O)=CC(c2ccc(CO)cc2)=C[C@@H]1C1CC1`, the relative growth is 1.02 (inactive).

`O=C1NCCN1c1cccnc1`: the relative growth was 1.01 (inactive).

Regarding `Cc1noc(C)c1S(=O)(=O)N(C)C[C@@H]1Oc2ccc(NC(=O)Cc3cn(C)c4ccccc34)cc2CC(=O)N([C@H](C)CO)C[C@@H]1C`, the relative growth is 1.01 (inactive).

For the molecule `C[C@H]1CN([C@@H](C)CO)C(=O)c2cccc(NS(C)(=O)=O)c2O[C@@H]1CN(C)Cc1ccc(C(F)(F)F)cc1`, the relative growth is 1.01 (inactive).

Turning to `Cc1oc(=O)oc1CN1CCN(c2cc3c(cc2F)c(=O)c(C(=O)O)c2n3C(C)S2)CC1` (stereo not drawn), the relative growth was 0.0438 (active).

As for `O=C([O-])C1=C(CSc2nnnn2CS(=O)(=O)[O-])CSC2C(NC(=O)C(O)c3ccccc3)C(=O)N12.[Na+].[Na+]` (stereo not drawn), the relative growth was 0.044 (active).

For `CC1=C(C)C(=O)C(CCCCCCCCCC[P+](c2ccccc2)(c2ccccc2)c2ccccc2)=CC1=O`, the relative growth was 0.308 (inactive).

With `C[C@@H]1CN([C@H](C)CO)C(=O)c2cccc(NS(=O)(=O)c3ccc(F)cc3)c2O[C@@H]1CN(C)S(=O)(=O)c1cn(C)cn1`, the relative growth was 0.99 (inactive).

Consider `CC(=O)OCC1=C(C(=O)[O-])N2C(=O)C(NC(=O)Cc3cccs3)C2SC1.[Na+]` (stereo not drawn), for which the relative growth is 0.0435 (active).

Regarding `C/C=C/c1ccc2c(c1)O[C@@H](CN(C)C(=O)c1ccc3c(c1)OCO3)[C@@H](C)CN([C@H](C)CO)S2(=O)=O`, the relative growth is 1.01 (inactive).

On to `Cc1noc(C)c1S(=O)(=O)Nc1ccc2c(c1)CC(=O)N([C@@H](C)CO)C[C@@H](C)[C@H](CN(C)S(C)(=O)=O)O2`, for which the relative growth is 0.975 (inactive).

Turning to `CC=CC1=C(C(=O)O)N2C(=O)C(NC(=O)C(N)c3ccc(O)cc3)C2SC1` (stereo not drawn), the relative growth is 1.08 (inactive).

On to `CN(C)C1C(O)=C(C(N)=O)C(=O)C2(O)C(O)=C3C(=O)c4c(O)ccc(Cl)c4C(C)(O)C3CC12.Cl` (stereo not drawn), for which the relative growth was 0.0595 (active).

Turning to `CCC(=O)Nc1cnc(OC)nc1OC`, the relative growth was 1.01 (inactive).

Regarding `COCCNC(=O)C[C@H]1CC[C@H]2[C@@H](COC[C@@H](O)CN2C(=O)Nc2ccccc2OC)O1`, the relative growth is 0.949 (inactive).

Turning to `CCNC(=O)c1csc(N)n1`, the relative growth was 0.971 (inactive).

On to `Cc1nnsc1-c1onc(C)c1C(N)=O`, for which the relative growth was 0.866 (inactive).

As for `C[C@@H]1CN([C@@H](C)CO)C(=O)c2cc(NC(=O)Nc3ccc4c(c3)OCO4)ccc2O[C@@H](C)CCCCO[C@@H]1CN(C)C(=O)NC1CCCCC1`, the relative growth was 1.04 (inactive).

Turning to `O=C(C[C@H]1C=C[C@H](NS(=O)(=O)c2ccccc2F)[C@@H](CO)O1)NCCCN1CCOCC1`, the relative growth is 0.993 (inactive).

As for `CCn1cc(C(=O)O)c(=O)c2cc(F)c(N3CCN(C)CC3)cc21.CS(=O)(=O)O`, the relative growth was 0.0455 (active).

For the molecule `COc1ccccc1-c1ccc2c(c1)O[C@H](CN(C)C(=O)c1ccncc1)[C@@H](C)CN([C@H](C)CO)S2(=O)=O`, the relative growth was 1.01 (inactive).

Regarding `O=C(O)c1cnc(N2CCCC2)nc1`, the relative growth was 1.03 (inactive).

As for `Cc1ccc(S(=O)(=O)Nc2ccc3c(c2)C(=O)N([C@@H](C)CO)C[C@@H](C)[C@H](CN(C)C(=O)Cc2ccccc2)OCCCC[C@@H](C)O3)cc1`, the relative growth was 1.01 (inactive).

Take `CN(C)c1cc(NC(=O)CNC(C)(C)C)c(O)c2c1C[C@H]1C[C@H]3[C@H](N(C)C)C(=O)C(C(N)=O)=C(O)[C@@]3(O)C(=O)[C@H]1C2=O`: the relative growth was 1 (inactive).

With `Nc1ncn(C2OC(CO)C(O)C2O)c(=O)n1` (stereo not drawn), the relative growth is 0.05 (active).

In the case of `NC[C@H]1OB(O)c2c(OCCO)ccc(Cl)c21`, the relative growth is 0.982 (inactive).

Take `CC(C)NC(=O)Nc1ccc2c(c1)C(=O)N([C@@H](C)CO)C[C@H](C)[C@H](CN(C)CC1CCCCC1)OCCCC[C@H](C)O2`: the relative growth is 1.01 (inactive).

`Cc1noc(C)c1NC(=O)N(C)C[C@H]1Oc2c(NC(=O)C3CC3)cccc2C(=O)N([C@H](C)CO)C[C@@H]1C`: the relative growth is 1 (inactive).

As to `O=C1OCCN1N=Cc1ccc([N+](=O)[O-])o1`, the relative growth is 0.0457 (active).

Regarding `C[C@H](CO)N1C[C@H](C)[C@@H](CN(C)Cc2ccncc2)Oc2c(NS(=O)(=O)c3ccc(F)cc3)cccc2C1=O`, the relative growth was 1 (inactive).

Turning to `Nc1ncccc1O`, the relative growth was 1.03 (inactive).

As to `CN(C)c1ccc(O)c2c1C[C@H]1C[C@H]3[C@H](N(C)C)C(=O)[C@@H](C(N)=O)C(=O)[C@@]3(O)C(=O)[C@H]1C2=O`, the relative growth was 0.0587 (active).

In the case of `Cc1cn(C2CC(N=[N+]=[N-])C(CO)O2)c(=O)[nH]c1=O` (stereo not drawn), the relative growth is 0.0449 (active).

As to `CCCCCOc1ccc(-c2ccc(-c3ccc(C(=O)N[C@H]4C[C@@H](O)[C@@H](O)NC(=O)[C@@H]5[C@@H](O)[C@@H](C)CN5C(=O)[C@H]([C@@H](C)O)NC(=O)[C@H]([C@H](O)[C@@H](O)c5ccc(O)cc5)NC(=O)[C@@H]5C[C@@H](O)CN5C(=O)[C@H]([C@@H](C)O)NC4=O)cc3)cc2)cc1`, the relative growth is 1.12 (inactive).

For the molecule `CC1c2cccc(O)c2C(=O)C2=C(O)C3(O)C(=O)C(C(N)=O)=C(O)C(N(C)C)C3C(O)C21.Cl` (stereo not drawn), the relative growth was 0.0595 (active).

For `CON=C(C(=O)NC1C(=O)N2C(C(=O)OCOC(=O)C(C)(C)C)=C(C=Cc3scnc3C)CSC12)c1csc(N)n1` (stereo not drawn), the relative growth was 0.0492 (active).

For `N[C@H]1CCN(c2nc3c(cc2F)c(=O)c(C(=O)O)cn3-c2ccc(F)cc2F)C1`, the relative growth is 0.17 (active).

On to `O=C(O)P(=O)(O)O`, for which the relative growth is 0.0351 (active).
